Assay results taken from PubChem BioAssay (NCI).
This is part of a sample that, as a whole, favours compounds with a hit. Of some 83,000 tested, about 20% had one in any assay.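 Each cell line was grown in a 96-well plate and treated with one concentration of compound for 48 hours. Values below 10 were considered active.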 Values without a mark were called inactive. Activity calls are given as the source filed them.

Experiments:
Assay in all cases: NCI-60 one-dose screen, 48 h (100 = growth as untreated, 0 = no growth, -100 = all killed)
Settings in all cases: 10 µM unless noted
[1] = system: DU-145 prostate
[2] = system: K-562 leukemia
[3] = system: MALME-3M melanoma
[4] = system: MDA-MB-231 breast
[5] = system: RXF 393 renal
[6] = system: SF-268 CNS
[7] = system: SF-295 CNS
[8] = system: SF-539 CNS
[9] = system: UACC-257 melanoma
[10] = system: M14 melanoma
[11] = system: HCT-15 colon
[12] = system: HT29 colon
[13] = system: SNB-75 CNS
[14] = system: SNB-19 CNS
[15] = system: U251 CNS
[16] = system: PC-3 prostate
[17] = system: SK-MEL-5 melanoma
[18] = system: UACC-62 melanoma
[19] = system: LOX IMVI melanoma
[20] = system: SK-MEL-28 melanoma

Structure (SMILES)	growth [1]	growth [2]	growth [3]	growth [4]	growth [5]	growth [6]	growth [7]	growth [8]	growth [9]	growth [10]	growth [11]	growth [12]	growth [13]	growth [14]	growth [15]	growth [16]	growth [17]	growth [18]	growth [19]	growth [20]
CCCCCCNC(=O)Oc1ccc(/C(=C(/CC)Cc2ccccc2)c2ccc(OCCN(CC)CC)cc2)cc1	80.8%	-11.6% (active)	17.4%	67.5%	60.2%	76.5%	102%	86.1%	86%	39.4%	5.48% (active)	-24.3% (active)	78.8%	69.2%	43.2%	51.6%	51.2%	87.6%	80.1%	80.8%
Cc1cn(-c2cc(C(=O)Nc3cccc(C#Cc4cccc5[nH]nc(N)c45)c3)cc(C(F)(F)F)c2)cn1	72.5%	5.16% (active)	-12% (active)	29.8%	1.89% (active)	58.6%	67.2%	25.3%	18.1%	11.5%	57.4%	18.5%	65.8%	76.2%	54.9%	75.3%	24.2%	12.2%	11%	15.8%
COc1ccc(OC)c(/C=C/[C@H]2O[C@@H](C)[C@H](O)[C@@H]2O)c1	121%	93%	96.7%	98.4%	117%	111%	102%	100%	104%	103%	103%	104%	90.2%	99.4%	94%	106%	103%	100%	99.8%	102%
CN(C)C(C(N)=O)c1ccc(Cl)cc1 (stereo not given)	107%	98.8%	103%	98.3%	118%	102%	100%	99.5%	95.5%	96.7%	108%	104%	93.6%	99.9%	93.4%	95.1%	101%	90.8%	95.7%	101%
O=C(OC(OC(=O)c1cc(Cl)cc(Cl)c1)c1cccc2ccccc12)c1ccccc1 (stereo not given)	103%	92.1%	91%	95.5%	110%	94.8%	107%	103%	96.1%	101%	106%	86.7%	99.3%	100%	98.3%	91.2%	102%	86.4%	92.3%	111%
COc1cc(CCNc2nc3cc(N)cc(N)c3nc2-c2ccccc2)cc(OC)c1	85.7%	-71.2% (active)	-66.4% (active)	-22.6% (active)	-64.4% (active)	7.74% (active)	60.8%	-31.7% (active)	88.9%	-32.8% (active)	69.7%	5.3% (active)	39.9%	12.9%	-80.3% (active)	4.03% (active)	-91.7% (active)	-22.3% (active)	-79.7% (active)	-12.2% (active)
O=C(O)/C=C\C(=O)N1C/C(=C\c2ccccc2Cl)C(=O)/C(=C/c2ccccc2Cl)C1	-34.2% (active)	8.25% (active)	2.25% (active)	-15.4% (active)	-95.8% (active)	-33.7% (active)	-13% (active)	-20.9% (active)	67.3%	12%	-48.8% (active)	-78.1% (active)	-10.3% (active)	-52.7% (active)	-75.2% (active)	16.7%	-54.1% (active)	-60.3% (active)	-69.3% (active)	-39.6% (active)
CCCCCCOc1ccc(/C=N/Nc2cc(C)nc3ccc(Br)cc23)cc1	-82.9% (active)	-64.5% (active)	-82.3% (active)	-88.9% (active)	-97.3% (active)	-1.78% (active)	-83.3% (active)	-84.8% (active)	117%	-44.4% (active)	-83.5% (active)	-65.5% (active)	-94.5% (active)	-73.7% (active)	-64.8% (active)	-73% (active)	47.3%	25.8%	-94.1% (active)	-81.9% (active)
CN(C)c1ccc(-c2c(C#N)c(N)n3nc(N)c(C#N)c3c2C#N)cc1	67.1%	109%	116%	43.2%	65.5%	77%	104%	78.2%	113%	69.1%	81.8%	83.5%	88.5%	95.4%	90.1%	76.6%	71.1%	113%	8.51% (active)	96.3%
COc1cccc(NC(=O)c2cccc(-c3cc(=O)c4c(OC)c(OC)c(OC)cc4o3)c2)c1	71.8%	40.3%	84.8%	59.6%	47.9%	63.1%	70.8%	77.5%	92.4%	73.5%	54.7%	50.8%	89.8%	82.5%	62.1%	57.1%	63.9%	62.1%	49.9%	73.4%
N#Cc1c(NC(=O)c2cccc(Br)c2)sc2c1CCCC2	89.7%	22.5%	62.4%	82.2%	96.8%	97.6%	80.8%	86.6%	83.4%	72.2%	45.8%	59.5%	84.4%	81.1%	88.2%	90.9%	89.8%	71.7%	80%	86.3%
CNC(=O)Nc1ccc(-c2nc(N3CCOCC3)nc3c2cnn3C2CCOCC2)cc1	9.63% (active)	20.1%	-37.6% (active)	5.07% (active)	-35.3% (active)	15.7%	-45% (active)	-24.4% (active)	-24.9% (active)	-12.1% (active)	8.73% (active)	6.44% (active)	-37.9% (active)	7.91% (active)	4.14% (active)	6.22% (active)	-47.7% (active)	-39.6% (active)	4.58% (active)	-14.1% (active)
O=CNc1cc(Cl)cc(Cl)c1	109%	97.5%	103%	85.6%	113%	106%	102%	100%	97.4%	103%	103%	101%	104%	99.7%	102%	96.1%	102%	96.1%	108%	103%
COC(=O)N[C@H]1CCc2cc(OC)c(OC)c(OC)c2-c2ccc(SC)c(=O)cc21	1.4% (active)	9.06% (active)	37.3%	-22.3% (active)	22.5%	15.9%	7.65% (active)	-27.6% (active)	59.4%	3.18% (active)	9.48% (active)	2.35% (active)	32.4%	31.1%	12.8%	22.4%	-42.9% (active)	34.9%	15.7%	56.9%
CCn1ccnc1C(=O)/C=C/c1ccc(CC(=O)Nc2ccc(F)cc2)cc1	-24.8% (active)	7.76% (active)	92.4%	25.9%	26%	5% (active)	22.2%	1.75% (active)	83.5%	75.5%	13.2%	-27.6% (active)	6.23% (active)	14.9%	10.5%	33%	29.3%	55.6%	13.9%	79.8%
